In test [1] the target is Estrogen receptor (Homo sapiens) (UniProt P03372). In words: OT_ERa_GFPERaERE_0120: Odyssey Thera (OT) 2-hour HeLa Transcription Induction Assay for Estrogen Receptor (AID 2283382). In short, it runs like this: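 HeLa, 384-well, 2 h chemical exposure; GFP reporter induction (ERE), fluorescence microscopy; high content image analysis; positive fitting direction vs DMSO.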

Test [2] deals with Bile acid receptor (Homo sapiens) (UniProt Q96RI1). The test is described as follows: OT_FXR_FXRSRC1_1440: Odyssey Thera (OT) 24-hour HEK293T Protein-Complementation Assay for Farnesoid X receptor/SRC-1 Co-activator (AID 2283384). In short, it runs like this:
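Compounds are applied to human kidney HEK293T cells expressing bait and prey fused to reporter protein fragments; after 24 h, reconstituted reporter fluorescence is measured. Activity is fitted as signal gain over DMSO.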

For test [3], the target named is Retinoic acid receptor RXR-alpha (Homo sapiens) (UniProt P19793). The test is described as follows: OT_NURR1_NURR1RXRa_1440: Odyssey Thera (OT) 24-hour HEK293T Protein Complementation Assay for Nurr1/retinoid X receptor (RXR) (AID 2283386). In short, it runs like this: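 Interaction of Nurr1 with RXRα brings fused reporter fragments together in human HEK293T cells, restoring a functional reporter. Fluorescence intensity is measured 24 h after chemical treatment, and values are analysed in the positive direction against DMSO.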

In test [4] the target is Peroxisome proliferator-activated receptor gamma (Homo sapiens) (UniProt P37231). The test is described as follows: OT_PPARg_PPARgSRC1_0480: Odyssey Thera (OT) 8-hour Protein-Complementation Assay for Peroxisome Proliferator-activated Receptor Gamma / SRC-1 Co-activator (AID 2283387).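 Also: nuclear to cytoplasmic split Venus YFP fluorescence ratio reporting PPARg SRC-1 interaction.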 Put shortly:
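Protein-fragment complementation of split Venus YFP reports PPARg/SRC-1 interaction in HEK293T (transfected 48 h before treatment), exposed 8 h. Readout: N/C fluorescence ratio at 488 nm from imaging, Draq5 for segmentation, positive fit relative to DMSO.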

For test [5] the target is unchanged. The test is described as follows: OT_PPARg_PPARgSRC1_1440: Odyssey Thera (OT) 24-hour Protein-Complementation Assay for Peroxisome Proliferator-activated Receptor Gamma/ SRC-1 Co-activator (AID 2283388).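 Also: nuclear to cytoplasmic ratio of reconstituted Venus YFP fluorescence in fixed imaged cells.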 Put shortly:
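Readout: nuclear-to-cytoplasmic 488 nm fluorescence ratio, ≥350 cells per image, 8 images per well, after 24 h compound exposure of HEK293T expressing PPARg/SRC-1 split-YFP fusions. Activity fitted in positive direction against DMSO.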

The target of test [6] is Retinoic acid receptor RXR-alpha (Homo sapiens) (UniProt P19793). In words: OT_NURR1_NURR1RXRa_0480: Odyssey Thera (OT) 8-hour HEK293T Protein Complementation Assay for Nurr1/retinoid X receptor (RXR) (AID 2283385). Put shortly:
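8 h compound exposure, HEK293T; Nurr1/RXRα fragment complementation; fluorescence intensity; positive fitting direction vs DMSO baseline.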

Test [7] is described as follows: CEETOX_H295R_ANDR: CeeTox H295R High-throughput Steroidogenesis Assay for Androstenedione (ANDR) (AID 2283436; active = hit-call score of the fitted dose curve at least 0.9, where 1 is the maximum; inactive = score below 0.9). The conditions noted are these: actives raise or lower the signal. The method, then:
CEETOX_H295R is a cell-based, multiplexed-readout assay that uses H295R, a human adrenal gland cell line, with measurements taken at 48 hours after chemical dosing in a 96-well plate.CEETOX_H295R_ANDR is one of 23 assay component(s) measured or calculated from the CEETOX_H295R assay. It is designed to make measurements of hormone induction, a form of inducible reporter, as detected with absorbance signals by HPLC-MS-MS technology.Data from the assay component CEETOX_H295R_ANDR was analyzed into 1 assay endpoint. This assay endpoint, CEETOX_H295R_ANDR, was analyzed with bidirectional fitting relative to DMSO as the negative control and baseline of activity. […] To generalize the intended target to other relatable targets, this assay endpoint is annotated to the steroid hormone intended target family, where the subfamily is androgens.
Cell culture and media preparation procedures were conducted in accordance with OECD Test No. 456 guidelines, with minor modifications. H295R cells (ATCC CRL-2128) were expanded for 5 passages and frozen in batches in liquid nitrogen. Prior to the steroidogenesis assay, H295R cells were thawed and passed at least 4 times. The maximum passage was 10. Cells were maintained in a 1:1 mixture of DMEM/F12 supplemented with 5ml/L ITS+ Premix (BD Bioscience) and 12.5 ml/L Nu-Serum (BD Bioscience). After seeding cells into 96-well plates at 50-60% confluency, cells were allowed to adhere overnight. […] Test chemicals were incubated for 48 hours, then the medium was removed and split into 2 vials containing approximately 75uL each, and stored at -80 C prior to hormone analysis. For steroid quantification, media samples were shipped to OpAns, LLC (Durham, NC) on dry ice, and samples were thawed to room temperature prior to liquid-liquid extraction. Steroid hormones were extracted from media samples using methyl tertbutyl ether (MTBE). An extra derivatization with dansyl chloride was included for estrogen (estrone and estradiol) detection only. Steroid hormones were separated by HPLC, eluted using a reverse phase C18 gradient with electrospray positive ionization, followed by quantification by tandem mass spectrometry (MS/MS). Data were acquired on a MassHunter Workstation Acquisition version B03.01 (Agilent Technologies, Inc.) and processed using MassHunter Quantitative Analysis for QQQ. Accuracy was determined for each hormone analyte from 3 standards to determine upper and lower limits of quantification (ULOQ and LLOQ, respectively) using a 7-point standard curve. Precision and accuracy of the extraction and quantification methods were calculated as the percent relative standard deviation (%RSD) of the spiked standards and percent spiked standard recovered, respectively. […] Test medium was removed following chemical exposure, and cell viability was evaluated in the same wells by MTT. MTT procedures were as follows: after removal of test medium, 500 uL of 0.5 mg/ml of 3-[4,5-dimethylthiazol-2-y]2,5-diphenyltetrazoliumbromide solution was added to the cells. Following a 4-hour incubation at 37 C and 5% CO2 to allow formazan-crystal formation, the MTT solution was removed and blue formazan salt crystals were solubilized using 500uL anhydrous isopropanol with shaking for 20 minutes. Absorbance was read at 570 and 650nm using a Packard Fusion microplate reader. Background correction of absorbance units was used to determine percent change relative to controls. […] When a test chemical reduced cell viability to 20% - 70%, the test chemical was diluted 10-fold and re-evaluated, but if cell viability was <20%, then the test chemical was diluted 100-fold and re-evaluated. Test chemical dilutions were made until cell viability was >/=70%. MTT assays were also conducted for duplicates of all concentrations of chemicals tested in concentration-response studies.

Test [8] in a line: CEETOX_H295R_11DCORT: CeeTox H295R High-throughput Steroidogenesis Assay for 11-Deoxycortisol (11DCORT) (AID 2283432; active = hit-call score of the fitted dose curve at least 0.9, where 1 is the maximum; inactive = score below 0.9;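 as to AC50: 11-deoxycortisol secreted into the medium measured by LC-MS/MS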). The conditions noted are these: actives raise or lower the signal. Put shortly: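 Human adrenal H295R cells were prestimulated with 10 uM forskolin for 48 h, then exposed to test chemical (0.1% DMSO final) for 48 h. Medium 11-deoxycortisol was quantified by MTBE extraction and HPLC-MS/MS; bidirectional fitting relative to DMSO.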

Test [9] can be described thus: CEETOX_H295R_OHPROG: CeeTox H295R High-throughput Steroidogenesis Assay for OH-Progesterone (OHPROG) (AID 2283435; active = hit-call score of the fitted dose curve at least 0.9, where 1 is the maximum; inactive = score below 0.9;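 as to AC50: 17alpha-hydroxyprogesterone secreted into medium measured by HPLC-MS/MS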). The conditions noted are these: actives raise or lower the signal. Put shortly:
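H295R, 10 uM forskolin prestim 48 h; cmpd in 0.1% DMSO 48 h; medium MTBE-extracted, HPLC-MS/MS for OH-progesterone; 7-pt std curve; bidirectional fit vs DMSO; MTT viability, chemicals diluted until viability >/=70%.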

Test [10] in a line: CEETOX_H295R_CORTIC: CeeTox H295R High-throughput Steroidogenesis Assay for Corticosterone (CORTIC) (AID 2283437; active = hit-call score of the fitted dose curve at least 0.9, where 1 is the maximum; inactive = score below 0.9;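 also: corticosterone secreted into medium quantified by mass spectrometry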). The conditions noted are these: actives raise or lower the signal. Put shortly:
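H295R cells were prestimulated 48 h with 10 uM forskolin, then exposed 48 h to test chemical in 0.1% DMSO. Medium corticosterone was MTBE-extracted and quantified by HPLC-MS/MS; bidirectional fit versus DMSO baseline.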

Inconclusive results are not listed. Activity calls are given as the source filed them. The calls were made as follows, unless noted: active = hit-call score of the fitted dose curve at least 0.9, where 1 is the maximum; inconclusive = response in the unintended direction; inactive = score below 0.9.

Bile acid receptor (Homo sapiens), sequence (Q96RI1 whole entry, looked up, the tested form may be a part): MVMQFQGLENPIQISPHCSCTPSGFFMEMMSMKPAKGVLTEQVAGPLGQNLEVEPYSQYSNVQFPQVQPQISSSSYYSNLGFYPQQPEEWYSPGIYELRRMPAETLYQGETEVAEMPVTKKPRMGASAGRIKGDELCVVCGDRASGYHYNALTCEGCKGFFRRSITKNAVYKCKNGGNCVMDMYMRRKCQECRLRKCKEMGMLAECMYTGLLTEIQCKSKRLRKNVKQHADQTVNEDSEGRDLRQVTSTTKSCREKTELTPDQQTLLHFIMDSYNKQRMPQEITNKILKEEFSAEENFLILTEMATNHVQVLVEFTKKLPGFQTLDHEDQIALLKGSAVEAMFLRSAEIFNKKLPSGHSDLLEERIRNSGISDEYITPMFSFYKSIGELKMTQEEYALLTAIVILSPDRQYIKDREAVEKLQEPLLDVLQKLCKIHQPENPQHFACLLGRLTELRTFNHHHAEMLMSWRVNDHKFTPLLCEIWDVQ
Estrogen receptor (Homo sapiens), sequence (P03372 whole entry, looked up): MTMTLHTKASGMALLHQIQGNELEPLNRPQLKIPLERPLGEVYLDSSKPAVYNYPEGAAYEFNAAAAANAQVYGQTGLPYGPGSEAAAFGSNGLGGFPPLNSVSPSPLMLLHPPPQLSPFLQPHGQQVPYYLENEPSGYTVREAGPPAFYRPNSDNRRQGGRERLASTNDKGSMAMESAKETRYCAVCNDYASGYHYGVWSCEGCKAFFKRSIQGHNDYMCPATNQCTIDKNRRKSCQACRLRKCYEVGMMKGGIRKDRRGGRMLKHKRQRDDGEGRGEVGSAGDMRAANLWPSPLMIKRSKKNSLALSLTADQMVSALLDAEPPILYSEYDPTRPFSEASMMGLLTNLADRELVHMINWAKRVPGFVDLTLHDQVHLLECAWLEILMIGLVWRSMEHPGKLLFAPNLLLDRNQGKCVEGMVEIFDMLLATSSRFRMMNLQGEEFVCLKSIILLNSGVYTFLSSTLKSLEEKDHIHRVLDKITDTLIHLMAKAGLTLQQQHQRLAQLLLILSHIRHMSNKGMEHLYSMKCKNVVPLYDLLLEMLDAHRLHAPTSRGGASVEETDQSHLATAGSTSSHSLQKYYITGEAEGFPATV
Retinoic acid receptor RXR-alpha (Homo sapiens), sequence (P19793 whole entry, looked up, the tested form may be a part): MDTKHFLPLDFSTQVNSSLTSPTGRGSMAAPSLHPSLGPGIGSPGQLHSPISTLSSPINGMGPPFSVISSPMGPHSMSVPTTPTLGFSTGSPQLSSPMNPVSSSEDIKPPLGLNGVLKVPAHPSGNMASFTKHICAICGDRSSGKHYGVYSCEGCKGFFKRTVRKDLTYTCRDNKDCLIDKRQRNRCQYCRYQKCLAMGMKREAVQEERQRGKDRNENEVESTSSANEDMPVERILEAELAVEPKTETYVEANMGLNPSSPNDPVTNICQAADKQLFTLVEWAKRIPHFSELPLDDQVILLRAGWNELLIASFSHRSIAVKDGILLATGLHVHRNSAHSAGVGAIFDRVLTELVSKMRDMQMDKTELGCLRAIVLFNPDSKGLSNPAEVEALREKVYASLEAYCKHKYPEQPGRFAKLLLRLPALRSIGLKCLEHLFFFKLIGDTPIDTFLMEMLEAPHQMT
Peroxisome proliferator-activated receptor gamma (Homo sapiens), sequence (P37231 whole entry, looked up, the tested form may be a part): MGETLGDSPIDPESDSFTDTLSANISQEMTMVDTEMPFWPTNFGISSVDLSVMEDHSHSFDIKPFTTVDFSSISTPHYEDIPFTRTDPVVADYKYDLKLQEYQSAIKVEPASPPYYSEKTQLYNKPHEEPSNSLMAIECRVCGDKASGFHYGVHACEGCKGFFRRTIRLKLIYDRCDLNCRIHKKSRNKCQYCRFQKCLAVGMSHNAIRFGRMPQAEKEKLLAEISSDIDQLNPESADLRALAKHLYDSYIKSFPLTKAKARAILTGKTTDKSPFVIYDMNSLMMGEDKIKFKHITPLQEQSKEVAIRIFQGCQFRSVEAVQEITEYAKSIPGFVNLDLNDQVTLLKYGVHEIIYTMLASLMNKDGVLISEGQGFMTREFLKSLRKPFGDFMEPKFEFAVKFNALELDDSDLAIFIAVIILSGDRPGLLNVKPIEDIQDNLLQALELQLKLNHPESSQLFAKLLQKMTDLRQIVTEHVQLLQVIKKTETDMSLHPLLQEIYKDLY

As to `CCCCCCCCCCCCCC(=O)O`, the compound was called inactive in [1], in test [3], in test [4] and in [5]. The AC50 in test [2] was 81.8 µM (active).

As to `CCCCCCCCCCCCCCCC(=O)OC[C@H](O)[C@H]1OC(=O)C(O)=C1O`, the outcome in test [1], in test [6], in test [4] and in test [5] was inactive. Further, in [3], the AC50 was 84.2 µM (active).

As to `C=C(C)C(=O)O`, the result in test [1], in [6], in test [4] and in [5] was inactive.

For the compound `BrC1CCC(Br)C(Br)CCC(Br)C(Br)CCC1Br` (configuration not stated), the outcome in test [1], in [6], in test [3], in test [4] and in [5] was inactive. Further, the AC50 in test [2] is 17.4 µM (active).

In the case of `CC(C)(C)C(=O)c1ccccc1`, the result in [1], in test [6] and in test [3] was inactive.

Take `CC(=O)OCCC(C)CC(C)(C)C` (configuration not stated): the compound was classed as inactive in test [1], in test [2], in test [3], in [4] and in [5].

Turning to `CC(=O)C=CC1=C(C)CCCC1(C)C`, the compound was classed as inactive in test [1], in [3], in [4] and in test [5]. Also, the AC50 in test [6] is 50 µM (active).

On to `OCCOCCOCCOCCO`, for which the outcome in test [1], in [6] and in test [3] was inactive.

Turning to `CC(C)(N)CO`, the compound was classed as inactive in test [1], in test [2], in [4] and in test [5].

Regarding `CCCCCCCCC`, the outcome in test [1], in test [3], in [4] and in test [5] was inactive.

As for `CC(=O)OCCOC(C)=O`, the compound was classed as inactive in [1], in [3], in [4] and in test [5].

With `O=c1cc(-c2ccccc2)oc2cc(O)cc(O)c12`, the call in test [7] was inactive.

`CCCCCCCCCCCCCOS(=O)(=O)O`: the AC50 in test [6] was 78.4 µM (active). Besides, the call in [4] and in test [5] was inactive.

`Cc1cccc(C)c1C`: the outcome in [8], in test [9] and in [10] was inactive.

Take `C#C[C@]1(O)CC[C@H]2[C@@H]3CCC4=Cc5oncc5C[C@]4(C)[C@H]3CC[C@@]21C`: the AC50 is 5.4 µM (active) in [8], 0.871 µM (active) in [9] and 14.5 µM (active) in [10].

On to `O=C(O)CCCCCCCC(=O)O`, for which the outcome in test [3], in [4] and in test [5] was inactive.

In the case of `O=C(Cl)c1cccc(C(=O)Cl)c1`, the compound was called inactive in test [6], in test [4] and in test [5].

For the compound `CCCCCCCCCCC(CO)CCCCCCCC` (configuration not stated), the compound was called inactive in test [3], in test [4] and in test [5].

In the case of `CC(C)(C#N)c1cc(Cn2cncn2)cc(C(C)(C)C#N)c1`, the result in [3], in test [4] and in test [5] was inactive.

Regarding `CCCCC[Si](OCC)(OCC)OCC`, the call in [6], in test [4] and in test [5] was inactive.

Turning to `CC1(C)[C@H](C(=O)OCc2cccc(Oc3ccccc3)c2)[C@@H]1C=C(Cl)Cl`, the outcome in [8], in test [9], in [7] and in [10] was inactive.

For the compound `COc1ccc(O)cc1`, in test [3], the half-maximal activity concentration (AC50) was 44.6 µM (active). Moreover, the compound was classed as inactive in [4] and in test [5].

Regarding `NCCNCCN`, the compound was classed as inactive in test [3], in test [4] and in test [5].

For `CC(C)=CCCC(C)=CCCC(C)=CCO`, the call in [6], in [4] and in test [5] was inactive. Also, in [9], the AC50 was 31.5 µM (active).

By AC50 is commonly meant the midpoint of the concentration-response curve, whichever way the signal moves.

The values are drawn from PubChem BioAssay (EPA / NIEHS).
